This note sets out measurements from publication PMC4552634, “A New Set of Chemical Starting Points with Plasmodium falciparum Transmission-Blocking Potential for Antimalarial Drug Discovery” (PLoS ONE, 2015).

In all, about 13,000 compounds went through this assay and about 3,200 (25%) showed an effect of 50% or more. Some of the results follow.

The test concerns P. falciparum stage V gametocytes. Also noted: BacTiter-Glo ATP luminescence viability of purified stage V gametocytes in 384-well plates, per cent inhibition versus DMSO. To be noted: 48 h, 5 µM; inhibitor.
A word on the % Inhibition: it is the relative decrease from the control value, in per cent. Consider `Clc1ccccc1OCc1ccccn1` [TCMDC-125865], for which the “% Inhibition” value is recorded as -0.5645%.

For `COc1ccc(C(=O)N2CCC3(CC2)C(=O)N(CC(=O)NCC2CCCCC2)CN3c2ccccc2)c(OC)c1` [TCMDC-125170], the “% Inhibition” value is listed as -47.66%.

As to `O=C(Nc1cccc(-c2nc3ccccc3s2)c1)c1ccccc1[N+](=O)[O-]` [TCMDC-125736], the “% Inhibition” value was found to be -19.42%.

As to `Cc1cnc(NCC2CCCCC2)nc1N[C@@H](CC(C)C)C(=O)Nc1ccccc1` [TCMDC-134751], the “% Inhibition” value came out at -31.13%.

Turning to `COc1cc(Nc2ccnc3cc(-c4ccncc4)ccc23)cc(OC)c1OC` [TCMDC-138293], the “% Inhibition” value was -25.86%.

Turning to `CCN(CC)CCCOC(=O)c1ccc2c(c1)-c1ccc(C(=O)OCCCN(CC)CC)c3cccc-2c13` [TCMDC-125491], the “% Inhibition” value is given as 109%.

With `CCCN(CCCCNC(=O)c1ccc(-c2cccnc2)cc1)C1CCc2c(O)cccc2C1` (stereo not shown) [TCMDC-139071], the “% Inhibition” value was determined as -19.52%.

With `Cc1cccc2nc(-c3cccc(-c4cccc(C(=O)N5CCCCC5CN5CCC(O)C5)c4)c3)[nH]c12` (stereo not shown) [TCMDC-132347], the “% Inhibition” value is 6.025%.

With `CSc1ccc(NC(=O)Nc2cc(C)nc3ccccc23)cc1` [TCMDC-139394], the “% Inhibition” value is listed as 23.44%.

On to `Cc1cc(C)cc(NC(=S)NCCCCN2CCN(c3cccc(Cl)c3)CC2)c1` [TCMDC-124057], for which the “% Inhibition” value is given as 38.25%.

On to `COCCN1CCC(N(Cc2ccc(-c3ccc(OC(F)(F)F)cc3)cc2)C(=O)Cn2c(CCc3cccc(F)c3F)cc(=O)c3ccccc32)CC1` [TCMDC-136001], for which the “% Inhibition” value turned out to be 86.7%.

With `COc1cc(Cc2cnc(N)nc2N)ccc1Oc1ccc(N)cc1` [TCMDC-138639], the “% Inhibition” value was -31.17%.

In the case of `O=S(=O)(Nc1ccc(CCN2CCC(N3CCCCC3)CC2)cc1)c1ccc(Cl)cc1` [TCMDC-134078], the “% Inhibition” value was determined as 45.94%.

For the compound `COc1ccc(Nc2nc(NCc3ccco3)c3ccccc3n2)cc1.Cl` [TCMDC-124562], the “% Inhibition” value is given as 32.58%.

Turning to `COc1cc(OC)c2c(C)cc(NCCCN3CCOCC3)nc2c1` [TCMDC-125775], the “% Inhibition” value stood at -9.297%.

Turning to `C=CCc1cccc(OC)c1OCCCON1C(N)=NC(N)=NC1(C)C` [TCMDC-131337], the “% Inhibition” value is -10.44%.

With `COc1ccc(CCNc2ccnc3cc(Cl)ccc23)cc1OC` [TCMDC-138550], the “% Inhibition” value was determined as -32.91%.

Turning to `Cn1cc(-c2ccccc2C(=O)O)c(=O)c2cc(Cl)ccc21` [TCMDC-123861], the “% Inhibition” value was found to be 6.577%.

Regarding `Cc1n[nH]c(C)c1C1CCN(CC2CCC(NC(=O)/C=C/c3ccc(Cl)c(Cl)c3)CC2)CC1` (stereo not drawn) [TCMDC-139624], the “% Inhibition” value came to 34.25%.

`COc1ccc2nccc([C@@H](O)CN3CCC(NCCOc4ccccc4C(F)(F)F)CC3)c2c1` [TCMDC-140713]: the “% Inhibition” value was 37.87%.

`C=CC[C@H](NC(=O)c1ccc(NS(=O)(=O)c2ccc3nc(N)[nH]c(=O)c3c2)cc1)C(=O)OCCCC` [TCMDC-137699]: the “% Inhibition” value was 10.92%.

`CCOc1cc(C)ccc1N(C1CCN(CCCCNC(=O)c2ccc(-c3ccc(C(F)(F)F)cc3)cc2)CC1)S(=O)(=O)c1ccccc1` [TCMDC-138637]: the “% Inhibition” value was 32.99%.

`Cc1cc(N(C)C)nc(Nc2ccc(NC(=O)C(C)Oc3ccccc3)cc2)n1` (stereo not drawn) [TCMDC-124974]: the “% Inhibition” value is 7.49%.

`Cl.OCCNc1nc(Nc2ccc(Cl)cc2)nc2ccccc12` [TCMDC-125389]: the “% Inhibition” value is given as 1.912%.

With `COc1cc2nc(Nc3ccc(C)cc3)nc(Nc3ccc(C)cc3)c2cc1OC.Cl` [TCMDC-138540], the “% Inhibition” value amounted to 91.22%.

In the case of `O=c1[nH]ccc2nc(N[C@@H]3CCNC3)nc(Nc3cc(Cl)cc(Cl)c3)c12` [TCMDC-135052], the “% Inhibition” value is reported as 102.4%.

`Cc1cccc2[nH]c(-c3ccc(-c4ccc(CN5CCCCC5)cc4)cc3)nc12` [TCMDC-133901]: the “% Inhibition” value amounted to -1.455%.

On to `CCN1CCN(c2cc(C)c3cc(NC(=O)c4ccc(OC)c([N+](=O)[O-])c4)ccc3n2)CC1` [TCMDC-123599], for which the “% Inhibition” value is reported as 3.112%.

Regarding `Cc1cccc(/C=C/C(=O)NC2CCC(N3CCC(c4ccccc4C)CC3)CC2)c1` (stereo not shown) [TCMDC-133528], the “% Inhibition” value was -62.92%.

Turning to `COc1cc(C=CC(=O)N2CCN(Cc3cccc(C)c3)CC2)ccc1OCc1c(C)noc1C` [TCMDC-125249], the “% Inhibition” value is 23.84%.

In the case of `CC1(C)CN(CCC2CCC(NC(=O)/C=C/c3ccc(F)cc3F)CC2)Cc2ccc(C#N)cc21` (stereo not shown) [TCMDC-139504], the “% Inhibition” value turned out to be 4.044%.

Take `CCN(CC)CCCCOc1ccc2c(c1)C(=O)c1cc(OCCCCN(CC)CC)ccc1-2` [TCMDC-124163]: the “% Inhibition” value is 88.71%.

On to `COc1c(C2CCN(CCN3CCC(CNC(=O)c4ccc(-c5ccc(C#N)cc5)cc4)CC3)CC2)ccc2c1CCCC2` [TCMDC-138859], for which the “% Inhibition” value is 105.9%.

As for `Cc1cc(Nc2ccccc2)nc(Nc2ccccc2)n1` [TCMDC-124214], the “% Inhibition” value was found to be 11.37%.

For `O=C(/C=C/c1ccc(Cl)c(Cl)c1)NCCCCCN1CC[C@H](NC(=O)Nc2ccc(Oc3ccccc3)cc2)C1` [TCMDC-139512], the “% Inhibition” value was found to be 98.95%.

With `O=C(NCc1cccs1)[C@H](Cc1ccccc1)Nc1ccnc(NCCc2ccccc2)n1` [TCMDC-134810], the “% Inhibition” value stood at 62.6%.

Take `Cc1cc(N2C(N)=NC(N)=NC2(C)C)ccc1Cl` [TCMDC-137705]: the “% Inhibition” value was -13.35%.

As to `Fc1ccc2c(NN=Cc3ccccc3F)ccnc2c1` [TCMDC-142018], the “% Inhibition” value is recorded as 101.1%.

Consider `C=C(NC(=O)C1CCCCC1)C(=O)OC` [TCMDC-131685], for which the “% Inhibition” value was 0.06563%.

For `CCC[C@@H]([C@@H](CC1CCCCC1)C(=O)N[C@H](C(=O)Nc1nccs1)C(C)(C)SCCOCCOCC)N(O)C=O` [TCMDC-137777], the “% Inhibition” value is on record as 29.4%.

As for `Cc1cccc(S(=O)(=O)Nc2cccc(CCN3CCC(N4CCCCC4)CC3)c2)c1` [TCMDC-134087], the “% Inhibition” value is given as 26.17%.

Turning to `Cc1[nH]c(C)c(-c2ccc(Oc3ccc(Cl)c(Cl)c3)cc2)c(=O)c1Cl` [TCMDC-137396], the “% Inhibition” value came to 73.66%.

Turning to `CC1(C)N=C(N)N=C(N)N1c1ccccc1` [TCMDC-123984], the “% Inhibition” value stood at -31.19%.
